Test results: PubChem BioAssay (EPA / NIEHS)
Records with an inconclusive call do not appear. Calls of active or inactive are those of the source. How the source made its calls, unless noted: active means hit-call score of the fitted dose curve at least 0.9, where 1 is the maximum; inactive means score below 0.9.

Tests used:
[1] = biological target: Hepatocyte nuclear factor 4-alpha (Homo sapiens) (UniProt P41235); experiment: ATG_HNF4a_TRANS: Attagene TRANS-FACTORIAL HepG2 Assay for human Hepatocyte Nuclear Factor 4 alpha (HNF4a) (AID 2282982; active means hit-call score of the fitted dose curve at least 0.9, where 1 is the maximum); conditions: HepG2 HNF4a transactivation reporter, mRNA readout
Outline: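 Readout is fluorescent reporter-transcript fragments resolved by capillary electrophoresis after RT-PCR from HepG2 cells dosed for 24 h. Cells carried transfected GAL4-UAS reporter constructs measuring exogenous NR-GAL4 chimera activity; DMSO served as baseline.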

[2] = ATG_M_06_TRANS: Attagene TRANS-FACTORIAL HepG2 Assay for M06 Transcription Factor (Internal Marker) (AID 2282983; active means hit-call score of the fitted dose curve at least 0.9, where 1 is the maximum;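 further: reporter transcript level by RT-PCR then capillary electrophoresis fluorescence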); conditions: HepG2 Attagene TRANS M06 internal marker reporter
Outline: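 Cells: HepG2, transient multi-reporter transfection. Exposure: 24 h. Detection: RT-PCR, 6-FAM labelling, HpaI digestion (2 h, 37 °C), capillary electrophoresis. Baseline: DMSO.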

[3] = ATG_M_32_TRANS: Attagene TRANS-FACTORIAL HepG2 Assay for M32 Transcription Factor (Internal Marker) (AID 2282984; active means hit-call score of the fitted dose curve at least 0.9, where 1 is the maximum;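 further: transcript level of a background control reporter unit measured by RT-PCR and capillary electrophoresis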); conditions: HepG2 Attagene TRANS M32 internal marker reporter
Outline: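 Measures reporter mRNA induction in human HepG2 liver cells after 24 h chemical treatment. Transcripts from transiently transfected GAL4-UAS reporter units are amplified, fluorescently labelled and sized by capillary electrophoresis; gain of signal relative to DMSO.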

[4] = biological target: Nuclear receptor subfamily 4 group A member 2 (Homo sapiens) (UniProt P43354); experiment: ATG_NURR1_TRANS: Attagene TRANS-FACTORIAL HepG2 Assay for human Nuclear Receptor Related Protein 1 (NURR1) (AID 2282985; active means hit-call score of the fitted dose curve at least 0.9, where 1 is the maximum); conditions: HepG2 Attagene TRANS reporter, mRNA readout
Outline: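 Transient transfection of HepG2, human liver cells, with multiple GAL4-UAS reporter transcription units. Cells dosed 24 h, RNA isolated, reverse-transcribed, PCR-amplified, FAM-labelled, HpaI-digested, sized by capillary electrophoresis. DMSO served as negative control.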

[5] = biological target: Transcriptional activator Myb (Homo sapiens) (UniProt P10242); experiment: ATG_Myb_CIS: Attagene CIS-FACTORIAL HepG2 Assay for human Myeloblastosis (Myb) Proto-Oncogene Transcription Factor (AID 2282986); conditions: HepG2 Attagene CIS-FACTORIAL Myb reporter transcription; actives raise or lower the signal
Outline: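 HepG2 cells were transiently transfected with cis-regulated multiple reporter transcription units reflecting endogenous Myb activity, then exposed to compound for 24 hours. Reporter mRNA was measured by RT-PCR with capillary electrophoresis; bidirectional fitting versus DMSO baseline.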

[6] = biological target: Nuclear respiratory factor 1 (Homo sapiens) (UniProt Q16656); experiment: ATG_NRF1_CIS: Attagene CIS-FACTORIAL HepG2 Assay for human Nuclear Respiratory Factor 1 (NRF1) Orphan Gene (AID 2282987); conditions: HepG2 NRF1 cis-element reporter, Attagene multiplex; actives raise or lower the signal
Outline: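 HepG2 cells transiently transfected with multiple reporter transcription units under cis-regulatory promoter control, so endogenous transcription-factor activity is read. After 24 h compound exposure, reporter mRNA quantified by RT-PCR, fluorescent labelling, HpaI digestion and capillary electrophoresis; bidirectional fitting versus DMSO.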

[7] = ATG_NFI_CIS: Attagene CIS-FACTORIAL HepG2 Assay for human Nuclear Factor I (NFI) (AID 2282989); conditions: HepG2 cis-regulatory reporter, NFI response element transcription; actives raise or lower the signal
Outline: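 HepG2 cells transiently transfected with cis-element-driven multiplexed reporter transcription units, dosed for 24 h. Reporter mRNA quantified by RT-PCR, fluorescent labelling, HpaI digestion and capillary electrophoresis; bidirectional fit versus DMSO baseline.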

[8] = biological target: Myc proto-oncogene protein (Homo sapiens) (UniProt P01106); experiment: ATG_Myc_CIS: Attagene CIS-FACTORIAL HepG2 Assay for human Myelocytomatosis (Myc) Proto-Oncogene Transcription Factor (AID 2282990); conditions: HepG2, Attagene cis-reporter transcription factor activity; actives raise or lower the signal
Outline: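 After 24 h chemical treatment of HepG2 cells carrying multiplexed cis-regulated reporter constructs, reporter transcripts quantified by RT-PCR and capillary electrophoresis of fluorescent fragments. Gain or loss fitted against DMSO baseline.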

[9] = ATG_NRF2_ARE_CIS: Attagene CIS-FACTORIAL HepG2 Assay for human Nuclear Factor Erythroid 2 Related Factor 2 (NFR2) response to Antioxidant Response Elements (ARE) (AID 2282992); conditions: HepG2 Attagene ARE/NRF2 reporter, transcription factor activity; actives raise or lower the signal;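 on AC50: reporter mRNA level measured by RT-PCR and capillary electrophoresis fluorescence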
Outline: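 Transient MRTU transfection of HepG2; 24 h compound exposure; TriZol RNA, RT with oligo(dT), PCR, 6-FAM primer extension, HpaI cut, CE. Bidirectional fit vs DMSO.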

[10] = ATG_Oct_MLP_CIS: Attagene CIS-FACTORIAL HepG2 Assay for human Octamer-Binding Transcription Factor (Oct) (AID 2282993); conditions: HepG2 Attagene cis-factorial Oct reporter, mRNA; actives raise or lower the signal
Outline: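 HepG2 cells transiently transfected with cis-promoter-driven multiplexed reporter transcription units, dosed for 24 h. Reporter mRNA quantified by RT-PCR, fluorescent labelling, HpaI digestion and capillary electrophoresis; bidirectional fits versus DMSO baseline.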

[11] = biological target: Cellular tumor antigen p53 (Homo sapiens) (UniProt P04637); experiment: ATG_p53_CIS: Attagene CIS-FACTORIAL HepG2 Assay for human p53 Transcription Factor (AID 2282994); conditions: HepG2 p53 cis-element reporter, Attagene mRNA; actives raise or lower the signal
Outline: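 HepG2, transient MRTU transfection (cis promoter elements, endogenous TFs); 24 h dosing; RNA isolation, RT-PCR, 6-FAM primer extension, HpaI digest, CE fluorescence; bidirectional fit vs DMSO.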

[12] = BSK_3C_TissueFactor: BioMAP Diversity Plus: 3C Assay for Tissue Factor Biomarker Activity (AID 2282997); conditions: BioMAP 3C HUVEC, tissue factor biomarker readout; actives raise or lower the signal
Outline: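 Dosing of human umbilical vein endothelial cells preceded a 24 h incubation. Tissue Factor was then read by ELISA, with increases and decreases both scored relative to DMSO controls.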

[13] = BSK_3C_uPAR: BioMAP Diversity Plus: 3C Assay for Urokinase-type plasminogen activator receptor (uPAR) Biomarker Activity (AID 2282998); conditions: BioMAP 3C HUVEC, uPAR biomarker ELISA; actives raise or lower the signal
Outline: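 Human umbilical vein endothelial primary cells were exposed to test chemical for 24 h. Cell-surface uPAR was then quantified by ELISA, and responses were fitted bidirectionally against DMSO as negative control and baseline.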

[14] = BSK_3C_VCAM1: BioMAP Diversity Plus: 3C Assay for Vascular cell adhesion molecule 1 (VCAM1) Biomarker Activity (AID 2282999); conditions: BioMAP 3C HUVEC, VCAM1 ELISA, cytokine-stimulated; actives raise or lower the signal
Outline: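 Endothelial cells from human umbilical vein are treated with test chemical. At 24 h, VCAM-1 is measured by ELISA, and responses in either direction are fitted relative to DMSO.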

[15] = BSK_4H_Eotaxin3: BioMAP Diversity Plus: 4H Assay for Eotaxin 3 Biomarker Activity (AID 2283000); conditions: primary human endothelial cells (HUVEC); actives raise or lower the signal
Outline: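 Human umbilical vein endothelial cells (BSK_4H system) dosed with test chemical; Eotaxin-3 (CCL26) measured by ELISA 24 h after dosing. Bidirectional curve fitting relative to DMSO negative control as baseline.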

[16] = biological target: human Peroxisome Proliferator-activated Receptor delta (PPARd), PPARD (gene 5467) (UniProt Q03181); experiment: ATG_PPARd_TRANS: Attagene TRANS-FACTORIAL HepG2 Assay for human Peroxisome Proliferator-activated Receptor delta (PPARd) (AID 2283002; active means hit-call score of the fitted dose curve at least 0.9, where 1 is the maximum)
Outline: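 Read-out is induced reporter mRNA, quantified by RT-PCR with fluorescent labelling and capillary electrophoresis after 24 h dosing. Cells are HepG2 transiently carrying multiple GAL4-UAS reporter units driven by exogenous NR-GAL4 chimeras; DMSO serves as baseline.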

[17] = read-out: Intercellular Adhesion Molecule 1 (ICAM1), ICAM1 (gene 3383); experiment: BSK_3C_ICAM1: BioMAP Diversity Plus: 3C Assay for Intercellular Adhesion Molecule 1 (ICAM1) Biomarker Activity (AID 2283003); conditions: primary human endothelial cells (HUVEC); actives raise or lower the signal
Outline: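 ICAM-1 levels measured by ELISA after HUVEC cultures in the 3C system had been dosed for 24 h. Gain or loss of signal relative to DMSO was fitted in both directions.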

[18] = biological target: human Retinoic Acid Receptor beta (RARb), RARB (gene 5915) (UniProt P10826); experiment: ATG_RARb_TRANS: Attagene TRANS-FACTORIAL HepG2 Assay for human Retinoic Acid Receptor beta (AID 2283004; active means hit-call score of the fitted dose curve at least 0.9, where 1 is the maximum)
Outline: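 Induction of reporter mRNA from a chimeric RARb-Gal4 construct was measured by RT-PCR, FAM labelling, HpaI digestion and capillary electrophoresis. Measurements followed 24 h compound treatment of transiently transfected human HepG2 liver cells, with DMSO as baseline.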

[19] = biological target: human Peroxisome Proliferator-activated Receptor alpha (PPARa), PPARA (gene 5465) (UniProt Q07869); experiment: ATG_PPARa_TRANS: Attagene TRANS-FACTORIAL HepG2 Assay for human Peroxisome Proliferator-activated Receptor alpha (PPARa) (AID 2283001; active means hit-call score of the fitted dose curve at least 0.9, where 1 is the maximum)
Outline: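 Read-out is fluorescence of reporter cDNA fragments resolved by capillary electrophoresis after RT-PCR. Human HepG2 liver cells carried transfected PPARa-Gal4 chimera and GAL4-UAS reporter units, treated 24 h; activity scored as increase over DMSO.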

[20] = ATG_NF_kB_CIS: Attagene CIS-FACTORIAL HepG2 Assay for human Nuclear Factor Kappa B (NF-kB) (AID 2282991); conditions: HepG2 Attagene cis-factorial NF-kB reporter mRNA; actives raise or lower the signal
Outline: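 HepG2 cells transiently transfected with multiplexed cis-element reporter units measuring endogenous transcription factor activity; reporter mRNA read 24 h after dosing by RT-PCR, fluorescent labelling, HpaI digestion and capillary electrophoresis. Bidirectional fit against DMSO baseline.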

Measured: AC50

Sequence of Nuclear receptor subfamily 4 group A member 2 (Homo sapiens) (P43354 whole entry, looked up, the tested form may be a part): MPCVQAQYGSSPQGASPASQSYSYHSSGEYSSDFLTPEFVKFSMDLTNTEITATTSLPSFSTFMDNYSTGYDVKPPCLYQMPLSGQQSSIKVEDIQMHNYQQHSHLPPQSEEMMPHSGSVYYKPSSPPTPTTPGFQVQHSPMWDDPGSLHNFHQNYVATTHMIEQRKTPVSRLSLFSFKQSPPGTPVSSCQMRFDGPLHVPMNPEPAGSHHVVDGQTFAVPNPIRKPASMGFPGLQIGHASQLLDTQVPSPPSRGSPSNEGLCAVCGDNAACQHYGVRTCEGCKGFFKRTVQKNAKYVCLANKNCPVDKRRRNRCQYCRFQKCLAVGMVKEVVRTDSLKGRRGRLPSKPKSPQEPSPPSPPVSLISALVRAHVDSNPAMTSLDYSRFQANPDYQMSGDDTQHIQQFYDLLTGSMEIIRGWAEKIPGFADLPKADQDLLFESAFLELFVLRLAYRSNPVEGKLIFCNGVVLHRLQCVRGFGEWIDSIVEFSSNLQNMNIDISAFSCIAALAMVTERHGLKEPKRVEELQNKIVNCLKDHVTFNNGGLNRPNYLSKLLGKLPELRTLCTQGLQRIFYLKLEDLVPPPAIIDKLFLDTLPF
Sequence of Nuclear respiratory factor 1 (Homo sapiens) (Q16656 whole entry, looked up): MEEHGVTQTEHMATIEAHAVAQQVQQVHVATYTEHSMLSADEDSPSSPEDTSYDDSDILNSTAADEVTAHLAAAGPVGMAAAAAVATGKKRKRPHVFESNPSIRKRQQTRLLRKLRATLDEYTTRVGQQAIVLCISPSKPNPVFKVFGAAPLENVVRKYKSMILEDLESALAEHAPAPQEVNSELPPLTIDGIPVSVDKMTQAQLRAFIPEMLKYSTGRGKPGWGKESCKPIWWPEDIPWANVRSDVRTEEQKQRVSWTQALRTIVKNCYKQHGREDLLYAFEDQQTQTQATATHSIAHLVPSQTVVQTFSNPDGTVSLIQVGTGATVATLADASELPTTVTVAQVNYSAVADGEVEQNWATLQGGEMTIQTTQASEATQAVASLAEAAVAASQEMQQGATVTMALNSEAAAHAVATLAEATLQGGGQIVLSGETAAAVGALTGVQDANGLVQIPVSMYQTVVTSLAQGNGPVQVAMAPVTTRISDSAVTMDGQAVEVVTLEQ
Sequence of Transcriptional activator Myb (Homo sapiens) (P10242 whole entry, looked up): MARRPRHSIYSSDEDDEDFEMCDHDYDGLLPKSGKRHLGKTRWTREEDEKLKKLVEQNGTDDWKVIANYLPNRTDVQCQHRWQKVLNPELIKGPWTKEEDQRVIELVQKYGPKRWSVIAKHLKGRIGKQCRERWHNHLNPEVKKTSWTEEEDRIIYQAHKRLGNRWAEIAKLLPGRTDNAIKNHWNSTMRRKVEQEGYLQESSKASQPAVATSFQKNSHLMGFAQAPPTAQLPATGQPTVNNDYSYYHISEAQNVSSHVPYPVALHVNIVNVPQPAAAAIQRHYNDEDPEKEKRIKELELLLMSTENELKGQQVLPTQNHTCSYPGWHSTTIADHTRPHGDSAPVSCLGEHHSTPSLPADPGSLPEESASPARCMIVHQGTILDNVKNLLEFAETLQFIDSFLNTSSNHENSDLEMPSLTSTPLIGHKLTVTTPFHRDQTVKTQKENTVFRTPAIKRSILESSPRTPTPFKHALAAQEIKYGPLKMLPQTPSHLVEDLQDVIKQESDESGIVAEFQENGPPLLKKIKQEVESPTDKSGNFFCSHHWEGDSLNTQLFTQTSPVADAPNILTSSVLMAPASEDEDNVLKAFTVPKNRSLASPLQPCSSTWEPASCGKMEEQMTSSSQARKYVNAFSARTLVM
Sequence of Cellular tumor antigen p53 (Homo sapiens) (P04637 whole entry, looked up): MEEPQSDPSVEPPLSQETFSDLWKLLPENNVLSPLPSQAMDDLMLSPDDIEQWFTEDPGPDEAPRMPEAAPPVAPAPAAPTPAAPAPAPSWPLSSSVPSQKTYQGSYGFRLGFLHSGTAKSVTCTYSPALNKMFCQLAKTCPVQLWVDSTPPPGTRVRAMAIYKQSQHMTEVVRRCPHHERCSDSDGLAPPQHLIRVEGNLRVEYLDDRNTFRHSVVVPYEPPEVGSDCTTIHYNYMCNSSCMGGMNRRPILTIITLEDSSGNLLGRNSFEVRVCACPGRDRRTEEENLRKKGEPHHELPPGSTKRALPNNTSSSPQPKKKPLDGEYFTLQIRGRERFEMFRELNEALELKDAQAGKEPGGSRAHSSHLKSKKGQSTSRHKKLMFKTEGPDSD
Sequence of Myc proto-oncogene protein (Homo sapiens) (P01106 whole entry, looked up, the tested form may be a part): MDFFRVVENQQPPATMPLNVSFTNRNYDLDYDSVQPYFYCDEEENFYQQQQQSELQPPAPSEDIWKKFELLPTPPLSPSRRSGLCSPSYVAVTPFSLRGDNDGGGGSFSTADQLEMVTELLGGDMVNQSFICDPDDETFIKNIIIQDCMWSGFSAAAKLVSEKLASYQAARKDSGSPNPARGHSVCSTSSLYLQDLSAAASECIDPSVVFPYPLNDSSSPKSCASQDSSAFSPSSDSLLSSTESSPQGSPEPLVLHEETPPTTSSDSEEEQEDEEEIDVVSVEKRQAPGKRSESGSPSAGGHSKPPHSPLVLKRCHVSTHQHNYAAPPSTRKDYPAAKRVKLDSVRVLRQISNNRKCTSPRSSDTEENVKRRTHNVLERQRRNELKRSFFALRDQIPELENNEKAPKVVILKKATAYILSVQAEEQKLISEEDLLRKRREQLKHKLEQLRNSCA
Sequence of human Peroxisome Proliferator-activated Receptor alpha (PPARa), PPARA (gene 5465) (Q07869 whole entry, looked up, the tested form may be a part): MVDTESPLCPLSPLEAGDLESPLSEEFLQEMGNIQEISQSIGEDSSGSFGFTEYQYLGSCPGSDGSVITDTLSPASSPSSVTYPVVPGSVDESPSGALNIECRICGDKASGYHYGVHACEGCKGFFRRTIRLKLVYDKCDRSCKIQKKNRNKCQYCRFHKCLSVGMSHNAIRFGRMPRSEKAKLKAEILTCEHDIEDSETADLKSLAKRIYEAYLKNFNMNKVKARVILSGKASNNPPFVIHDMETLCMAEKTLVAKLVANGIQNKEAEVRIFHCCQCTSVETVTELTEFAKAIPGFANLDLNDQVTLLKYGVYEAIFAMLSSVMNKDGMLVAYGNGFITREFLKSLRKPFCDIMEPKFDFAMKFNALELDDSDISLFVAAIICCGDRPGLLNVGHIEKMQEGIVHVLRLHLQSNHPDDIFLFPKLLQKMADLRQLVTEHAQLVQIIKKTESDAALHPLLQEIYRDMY
Sequence of human Retinoic Acid Receptor beta (RARb), RARB (gene 5915) (P10826 whole entry, looked up, the tested form may be a part): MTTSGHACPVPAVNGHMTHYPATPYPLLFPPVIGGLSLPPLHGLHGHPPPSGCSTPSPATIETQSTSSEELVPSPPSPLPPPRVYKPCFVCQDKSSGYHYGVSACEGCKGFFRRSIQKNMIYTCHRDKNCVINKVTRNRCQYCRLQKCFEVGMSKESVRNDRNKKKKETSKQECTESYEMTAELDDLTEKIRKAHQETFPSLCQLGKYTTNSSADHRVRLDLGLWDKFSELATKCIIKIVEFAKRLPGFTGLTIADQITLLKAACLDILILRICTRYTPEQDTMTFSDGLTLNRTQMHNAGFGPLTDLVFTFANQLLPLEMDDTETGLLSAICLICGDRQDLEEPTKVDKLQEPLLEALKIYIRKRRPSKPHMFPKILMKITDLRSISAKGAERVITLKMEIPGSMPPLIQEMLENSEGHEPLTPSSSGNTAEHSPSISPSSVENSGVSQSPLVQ
Sequence of human Peroxisome Proliferator-activated Receptor delta (PPARd), PPARD (gene 5467) (Q03181 whole entry, looked up, the tested form may be a part): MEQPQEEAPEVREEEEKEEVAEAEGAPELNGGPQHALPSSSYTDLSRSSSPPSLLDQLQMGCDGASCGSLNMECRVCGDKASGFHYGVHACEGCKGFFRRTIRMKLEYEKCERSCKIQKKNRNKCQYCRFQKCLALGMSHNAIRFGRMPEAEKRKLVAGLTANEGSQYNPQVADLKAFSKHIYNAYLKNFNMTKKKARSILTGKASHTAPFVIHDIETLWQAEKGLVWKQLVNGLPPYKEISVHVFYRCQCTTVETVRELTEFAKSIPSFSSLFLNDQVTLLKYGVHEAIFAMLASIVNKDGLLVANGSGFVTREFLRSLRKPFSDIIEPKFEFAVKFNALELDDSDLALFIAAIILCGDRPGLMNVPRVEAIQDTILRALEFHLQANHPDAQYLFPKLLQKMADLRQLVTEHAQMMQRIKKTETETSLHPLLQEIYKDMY
Sequence of Hepatocyte nuclear factor 4-alpha (Homo sapiens) (P41235 whole entry, looked up, the tested form may be a part): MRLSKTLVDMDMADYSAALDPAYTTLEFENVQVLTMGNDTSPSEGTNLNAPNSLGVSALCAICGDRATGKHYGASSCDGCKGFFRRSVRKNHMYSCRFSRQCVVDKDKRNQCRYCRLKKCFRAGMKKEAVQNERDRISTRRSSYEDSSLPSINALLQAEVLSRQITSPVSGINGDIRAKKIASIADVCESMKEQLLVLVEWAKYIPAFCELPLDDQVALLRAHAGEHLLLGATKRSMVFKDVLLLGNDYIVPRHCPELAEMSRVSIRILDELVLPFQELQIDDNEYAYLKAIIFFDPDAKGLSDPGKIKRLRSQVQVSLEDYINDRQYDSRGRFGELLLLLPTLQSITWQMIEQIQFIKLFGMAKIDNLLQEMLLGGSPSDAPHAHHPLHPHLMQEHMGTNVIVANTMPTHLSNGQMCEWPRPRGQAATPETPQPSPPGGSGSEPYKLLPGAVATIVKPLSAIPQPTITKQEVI

C1=Cc2cccc3cccc1c23
inactive: [1] | [2] | [3] | [4] | [5] | [6] | [7] | [8] | [9] | [10] | [11] | [12] | [13] | [14] | [15] | [16] | [17]

Cc1ccc(N=C=O)cc1N=C=O
inactive: [2] | [5] | [6] | [7] | [8] | [9] | [11] | [12] | [13] | [14] | [15] | [17] | [18]

CC(C)(OOC(C)(C)c1ccccc1)c1ccccc1
active: [6] 63 µM | [7] 59.1 µM | [8] 77.6 µM | [9] 29.1 µM | [12] 29 µM | [13] 33.7 µM | [14] 27.7 µM | [15] 29.9 µM
inactive: [2] | [4] | [5] | [11] | [19] | [16] | [17]

OCCCl
inactive: [2] | [5] | [6] | [7] | [8] | [9] | [10] | [11] | [12] | [13] | [14] | [15] | [19] | [16] | [17]

ClCCOCCCl
inactive: [3] | [4] | [5] | [6] | [7] | [8] | [9] | [11] | [12] | [13] | [14] | [15] | [16] | [17]

CC(C)N(Cc1ccccc1)C(=O)C(C)(C)C
inactive: [4] | [5] | [6] | [7] | [8] | [20] | [9] | [11] | [12] | [13] | [14] | [15] | [17] | [18]

c1ccc(N=Nc2ccccc2)cc1
active: [9] 61.2 µM
inactive: [2] | [5] | [6] | [7] | [8] | [20] | [10] | [11] | [12] | [13] | [14] | [15] | [19] | [17]

CN(C)c1ccccc1
inactive: [2] | [5] | [6] | [7] | [8] | [9] | [11] | [12] | [13] | [14] | [15] | [19] | [17]

Cc1ccc([N+](=O)[O-])cc1
inactive: [2] | [5] | [6] | [7] | [8] | [9] | [11] | [12] | [13] | [14] | [15] | [16] | [17]

CC(C)(C)OOC(=O)c1ccccc1
active: [5] 153 µM | [9] 79.5 µM | [11] 136 µM
inactive: [2] | [6] | [7] | [8] | [12] | [13] | [14] | [15] | [19] | [16] | [17]

CCOc1cccc(C2(N3CCN(c4ccccc4)CC3)CCC(C)CC2)c1 (stereo not given)
inactive: [2] | [5] | [6] | [7] | [8] | [9] | [10] | [11] | [12] | [13] | [14] | [15] | [19] | [16] | [17] | [18]

O=C(Oc1ccc(Br)cc1)N1CCN2CCC1CC2
inactive: [3] | [5] | [6] | [7] | [8] | [9] | [12] | [13] | [14] | [15] | [19] | [16] | [17]
active: [11] 64.9 µM

Cc1ccc(N)c(N)c1
active: [9] 8.84 µM | [10] 42.3 µM | [14] 5.57 µM
inactive: [2] | [5] | [6] | [7] | [8] | [20] | [11] | [12] | [13] | [15] | [19] | [17]

CCN(CC)CCO
inactive: [2] | [4] | [5] | [6] | [7] | [8] | [9] | [11] | [12] | [13] | [14] | [15] | [16] | [17]

CN(C)[C@@H]1C(=O)C(C(N)=O)=C(O)[C@@]2(O)C(=O)C3=C(O)c4c(O)cccc4[C@@](C)(O)[C@H]3C[C@@H]12
inactive: [5] | [6] | [7] | [8] | [9] | [11] | [12] | [13] | [14] | [15] | [19] | [16] | [17]
